# In PubChem BioAssay (NCI):
# Compounds without any hit were thinned out: in the full panel of roughly 83,000, 20% have a hit.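 The endpoint reported here, percent growth, reads 100 for growth as untreated, 0 for no net growth and -100 for all cells dead.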 Values without a mark were called inactive. The source made the active and inactive calls. How the source made its calls: active means growth percent below 10; inactive means the rest.
# How the values were obtained:
# Assay in all cases: NCI-60 one-dose screen, 48 h (100 = growth as untreated, 0 = no growth, -100 = all killed)
# Details in all cases: 10 µM unless noted
# HCT-15 colon = system: HCT-15 colon
# HT29 colon = system: HT29 colon
# SNB-75 CNS = system: SNB-75 CNS
# SNB-19 CNS = system: SNB-19 CNS
# U251 CNS = system: U251 CNS
# PC-3 prostate = system: PC-3 prostate
# SK-MEL-5 melanoma = system: SK-MEL-5 melanoma
# UACC-62 melanoma = system: UACC-62 melanoma
# LOX IMVI melanoma = system: LOX IMVI melanoma
# SK-MEL-28 melanoma = system: SK-MEL-28 melanoma
# SK-MEL-2 melanoma = system: SK-MEL-2 melanoma
# EKVX NSCLC = system: EKVX NSCLC
# SN12C renal = system: SN12C renal
# UO-31 renal = system: UO-31 renal
# TK-10 renal = system: TK-10 renal
# ACHN renal = system: ACHN renal
# CAKI-1 renal = system: CAKI-1 renal
# A498 renal = system: A498 renal
# CCRF-CEM leukemia = system: CCRF-CEM leukemia
# MOLT-4 leukemia = system: MOLT-4 leukemia
SMILES,growth (HCT-15 colon),growth (HT29 colon),growth (SNB-75 CNS),growth (SNB-19 CNS),growth (U251 CNS),growth (PC-3 prostate),growth (SK-MEL-5 melanoma),growth (UACC-62 melanoma),growth (LOX IMVI melanoma),growth (SK-MEL-28 melanoma),growth (SK-MEL-2 melanoma) [%],growth (EKVX NSCLC) [%],growth (SN12C renal),growth (UO-31 renal),growth (TK-10 renal),growth (ACHN renal),growth (CAKI-1 renal),growth (A498 renal),growth (CCRF-CEM leukemia),growth (MOLT-4 leukemia)
CN(C)CC(=O)c1ccc2cc(Br)c3ccccc3c2c1,62.1%,9.4% (active),83.7%,69.7%,53.3%,57.2%,83%,79.1%,43.6%,99.1%,61.3,89.7,72.6%,36%,72.7%,59.7%,75.4%,42.2%,71.3%,40.3%
Clc1cccc(CNc2c3ccccc3nc3ccccc23)c1,14%,8.62% (active),68.7%,26.4%,22.7%,23.5%,66.2%,52.6%,1.75% (active),66.2%,77.3,27.2,23.6%,16%,52.1%,15.7%,28.2%,-3.08% (active),18.1%,1.13% (active)
O=C1C=CN2C(=O)CC=CC2[C@@H]1O (stereo not given in full),138%,110%,94.1%,130%,120%,94.9%,109%,115%,100%,110%,113,121,106%,78.2%,118%,109%,109%,108%,96.3%,109%
Cc1cc(O)ccc1Sc1ccccc1[N+](=O)[O-],92.7%,94.3%,94.8%,91.6%,94.2%,82.3%,91.1%,76%,84.1%,101%,99.4,74.8,92.3%,52.7%,90.6%,87.4%,89.8%,87.6%,93.5%,115%
Oc1c(C(Nc2ccccc2Br)c2ccccc2)ccc2cccnc12 (stereo not given),26.5%,24%,60.4%,31.7%,12.9%,48.6%,2.41% (active),-26.3% (active),10.5%,39.2%,12.1,23.4,24.7%,16.8%,30.3%,13.5%,13.2%,47.7%,17.3%,4.89% (active)
O=c1nc(-c2ccccc2)c2cc(-c3ccc(N4CCOCC4)cc3)ccc2[nH]1,74%,84.5%,106%,87.4%,69.9%,70.9%,83.6%,74.3%,74.5%,91.8%,81.6,89.8,79.4%,66%,68.1%,71.6%,74.8%,88.6%,77.4%,71.2%
Nc1c(N)c2ccccc2c2ccccc12,111%,108%,84.8%,104%,106%,89.5%,107%,95%,101%,110%,106,92.6,99.5%,69.1%,119%,111%,89%,113%,104%,100%
COc1ccc(-c2conc2-n2nc(-c3ccccc3)nc2-c2ccccc2)cc1,107%,102%,98.3%,104%,106%,95.6%,101%,103%,92.6%,108%,103,101,101%,73.2%,137%,97.2%,83.8%,120%,106%,99.1%
O=C(Nc1ccc(-n2ccc3c(NC(=O)c4ccccc4)nccc32)cc1)c1ccc(N2CCOCC2)c(C(F)(F)F)c1,20%,2.44% (active),23.5%,44.6%,14.4%,35.7%,23.7%,49.4%,13.4%,25.3%,21,65.6,41.8%,0.765% (active),27.6%,32.5%,25.6%,68.9%,26.9%,30.5%
CCOC(=O)c1ccc2c(c1)nc(-c1ccc(Cl)cc1)n2-c1cc(C(C)(C)C)[nH]n1,20.2%,18.5%,18.2%,48%,33.6%,48.7%,0.494% (active),25.5%,27.8%,36.2%,38.7,47.6,60.5%,36.3%,84.9%,35.8%,25.5%,45.3%,22.3%,9.68% (active)
c1ccc2oc(-c3cnc4nonc4n3)cc2c1,107%,96.3%,76.6%,88.8%,103%,92.7%,98.4%,79.6%,94.6%,120%,95,71.2,93%,63.1%,132%,82.3%,86.8%,103%,95.8%,97.2%
COc1ncnc2[nH]cc(CN3CCN(c4ccc(F)cc4)CC3)c12,104%,91.2%,100%,102%,99.2%,100%,103%,106%,106%,114%,103,97.9,102%,94.3%,90.1%,104%,98.8%,80%,97.1%,105%
COc1ccc(N=C2CSc3nnc(-c4cc(F)c(Cl)cc4Cl)n3N2)cc1,5.01% (active),-66.9% (active),-60.6% (active),0.21% (active),-52.2% (active),-55% (active),-63.1% (active),20.9%,-42.1% (active),-31.3% (active),25.8,10.8,7.26% (active),-69.5% (active),-48.1% (active),-26.2% (active),-11.2% (active),-41.7% (active),-24.4% (active),-4.82% (active)
O=C(NNC(=O)c1cccc(Cl)c1)c1ccccc1,114%,104%,99.4%,119%,100%,91.1%,101%,123%,105%,119%,100,103,106%,99.3%,117%,130%,103%,73.2%,98.4%,100%
C=C(c1ccc(C(=O)NCCCn2ccnc2)cc1)c1cc2c(cc1C)C(C)(C)CCC2(C)C,21.1%,16.1%,41.4%,48.4%,12.1%,-6.2% (active),0.58% (active),66.7%,-25.7% (active),6.96% (active),55.9,27.1,19.5%,-20.4% (active),84.9%,-16.6% (active),-35.6% (active),116%,13.5%,11.1%
c1ccc(-c2ccc(-c3ccccc3)[nH]2)cc1,94.8%,101%,87.9%,104%,105%,99.8%,99%,87.2%,103%,107%,98.7,75.6,95.5%,87%,138%,100%,83.6%,63.7%,90.9%,80.3%
